# According to ChEMBL document CHEMBL5724796, “Tm Shift (DSF) assay results for EUbOPEN Chemogenomics Library” (2024):
# Biological target: Tyrosine-protein kinase ABL1 (Homo sapiens) (UniProt P00519)
# Details: Compound concentration 20.0 uM
# Sequence of Tyrosine-protein kinase ABL1 (Homo sapiens) (P00519 whole entry): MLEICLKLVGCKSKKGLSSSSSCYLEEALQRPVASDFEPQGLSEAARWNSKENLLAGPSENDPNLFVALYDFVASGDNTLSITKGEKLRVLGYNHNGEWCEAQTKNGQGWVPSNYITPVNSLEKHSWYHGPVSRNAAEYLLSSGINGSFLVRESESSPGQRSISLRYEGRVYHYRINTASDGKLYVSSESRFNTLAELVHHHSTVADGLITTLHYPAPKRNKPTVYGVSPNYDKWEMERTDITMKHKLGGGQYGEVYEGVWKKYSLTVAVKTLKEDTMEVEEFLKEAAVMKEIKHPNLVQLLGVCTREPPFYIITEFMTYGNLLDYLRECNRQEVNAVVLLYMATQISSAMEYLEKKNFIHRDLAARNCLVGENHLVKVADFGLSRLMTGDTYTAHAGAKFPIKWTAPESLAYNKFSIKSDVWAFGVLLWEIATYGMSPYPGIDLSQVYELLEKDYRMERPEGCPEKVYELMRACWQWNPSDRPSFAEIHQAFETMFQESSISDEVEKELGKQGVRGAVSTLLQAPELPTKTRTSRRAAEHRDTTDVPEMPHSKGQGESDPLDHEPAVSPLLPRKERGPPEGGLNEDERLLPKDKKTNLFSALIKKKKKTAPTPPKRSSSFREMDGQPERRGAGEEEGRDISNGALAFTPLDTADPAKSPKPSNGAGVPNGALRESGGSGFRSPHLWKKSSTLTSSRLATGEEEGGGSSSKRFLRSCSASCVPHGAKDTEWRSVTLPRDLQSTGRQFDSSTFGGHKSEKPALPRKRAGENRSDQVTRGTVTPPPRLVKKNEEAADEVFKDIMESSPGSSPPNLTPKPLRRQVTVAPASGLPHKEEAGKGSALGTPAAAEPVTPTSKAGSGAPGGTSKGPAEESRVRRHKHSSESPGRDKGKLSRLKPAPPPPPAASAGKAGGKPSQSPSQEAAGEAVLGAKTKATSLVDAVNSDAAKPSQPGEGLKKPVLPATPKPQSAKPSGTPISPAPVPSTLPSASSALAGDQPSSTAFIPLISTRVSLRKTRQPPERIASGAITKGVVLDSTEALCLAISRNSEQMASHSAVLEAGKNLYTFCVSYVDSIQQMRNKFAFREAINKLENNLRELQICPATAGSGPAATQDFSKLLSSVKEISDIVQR
row,SMILES,ΔTm
1,COc1cc(C)[nH]c(=O)c1CNC(=O)c1c(C)n([C@H](C)C2CCN(CC(F)(F)F)CC2)c2ccccc12,0.27 °C
2,Fc1ccc(C(OCCN2CCN(CCCc3ccccc3)CC2)c2ccc(F)cc2)cc1,0.53 °C
3,O=[N+]([O-])c1cc(O)c(O)c([N+](=O)[O-])c1,0.3 °C
4,CNC(=O)c1cc(C(=O)NC2CC2)cn(Cc2ccccc2)c1=O,0.09 °C
5,N#Cc1ccc([C@H]2CCCC[C@H]2O)cc1C(F)(F)F,0.55 °C
6,O=C1C(P(=O)(O)O)CC(O)N1O (stereo not drawn),0.12 °C
7,CCS(=O)(=O)N1CCC([C@@H](C)n2c(C)c(C(=O)NCc3c(OC)cc(C)[nH]c3=O)c3ccccc32)CC1,0.06 °C
8,COc1cc(C)[nH]c(=O)c1CNC(=O)c1c(C)n([C@H](C)C2CCOCC2)c2ccccc12,0.28 °C
9,O=C1C(P(=O)(O)O)CCCN1O (stereo not drawn),0.38 °C
10,O=C(N1CCCC[C@@H]1Cc1ccccc1)n1cc(-c2ccc(-c3ccccc3)cc2)nn1,0.24 °C
11,N#Cc1ccc(N2N=C3c4ccc(C(=O)O)cc4CC[C@@H]3[C@@H]2C2CCCC2)cc1Cl,-2.47 °C
12,Cc1sc2c(c1C)C(c1ccc(Cl)cc1)=N[C@@H](CC(=O)OC(C)(C)C)c1nnc(C)n1-2,0.27 °C
13,C=CCO/N=C1\c2ccccc2-c2nc(C#N)c(C#N)nc21,0.13 °C
14,Nc1cccc(CNC(=O)c2ccc(Oc3ccc(OCc4cccc(F)c4)cc3)nc2)c1,1.07 °C
15,CC(=O)Nc1ccc(OC[C@](C)(O)C(=O)Nc2ccc([N+](=O)[O-])c(C(F)(F)F)c2)cc1,0.78 °C
16,C=Cc1cc(C(=O)Nc2ccc(C(=N)N)cc2)c(-c2ccc(C(=O)NCC3CC3)nc2C(=O)O)cc1OC,0.26 °C
17,N[C@H]1CC[C@H](N[C@@H]2C[C@H]2c2ccccc2)CC1,0.04 °C
18,Cc1ccc(N2C(=O)/C(=C/C=C/c3ccco3)C(=O)NC2=S)cc1Cl,0.75 °C
19,COc1cn(-c2ccc(-n3cccn3)cc2F)nc(-c2ccnn2-c2ccccc2)c1=O,0.53 °C
20,CCOC(=O)c1ccc(-c2ccc(OC(=O)N(C)Cc3cccc(-c4ccncc4)c3)cc2)cc1,1.38 °C

# Biological target: Bromodomain-containing protein 4 (Homo sapiens) (UniProt O60885)
# Details: Compound concentration 20.0 uM
row,SMILES,ΔTm
1,COc1cc(C)[nH]c(=O)c1CNC(=O)c1c(C)n([C@H](C)C2CCN(CC(F)(F)F)CC2)c2ccccc12,-2.03 °C
2,Fc1ccc(C(OCCN2CCN(CCCc3ccccc3)CC2)c2ccc(F)cc2)cc1,-4.03 °C
3,C[C@]12O[C@H](C[C@]1(O)CO)n1c3ccccc3c3c4c(c5c6ccccc6n2c5c31)CNC4=O,-1.2 °C
4,O=[N+]([O-])c1cc(O)c(O)c([N+](=O)[O-])c1,2.94 °C
5,CNC(=O)c1cc(C(=O)NC2CC2)cn(Cc2ccccc2)c1=O,-0.92 °C
6,N#Cc1ccc([C@H]2CCCC[C@H]2O)cc1C(F)(F)F,-1.51 °C
7,O=C1C(P(=O)(O)O)CC(O)N1O (stereo not drawn),0.66 °C
8,CCS(=O)(=O)N1CCC([C@@H](C)n2c(C)c(C(=O)NCc3c(OC)cc(C)[nH]c3=O)c3ccccc32)CC1,-2.35 °C
9,COc1cc(C)[nH]c(=O)c1CNC(=O)c1c(C)n([C@H](C)C2CCOCC2)c2ccccc12,-1.94 °C
10,CC(C)n1nc(-c2cc3cc(O)ccc3[nH]2)c2c(N)ncnc21,2.33 °C
11,O=C1C(P(=O)(O)O)CCCN1O (stereo not drawn),-1.37 °C
12,O=C(N1CCCC[C@@H]1Cc1ccccc1)n1cc(-c2ccc(-c3ccccc3)cc2)nn1,-2.3 °C
13,N#Cc1ccc(N2N=C3c4ccc(C(=O)O)cc4CC[C@@H]3[C@@H]2C2CCCC2)cc1Cl,0 °C
14,C=CCO/N=C1\c2ccccc2-c2nc(C#N)c(C#N)nc21,-2.12 °C
15,Nc1cccc(CNC(=O)c2ccc(Oc3ccc(OCc4cccc(F)c4)cc3)nc2)c1,-0.91 °C
16,CC(=O)Nc1ccc(OC[C@](C)(O)C(=O)Nc2ccc([N+](=O)[O-])c(C(F)(F)F)c2)cc1,-0.77 °C
17,C=Cc1cc(C(=O)Nc2ccc(C(=N)N)cc2)c(-c2ccc(C(=O)NCC3CC3)nc2C(=O)O)cc1OC,-1.29 °C
18,N[C@H]1CC[C@H](N[C@@H]2C[C@H]2c2ccccc2)CC1,-1.89 °C
19,Cc1ccc(N2C(=O)/C(=C/C=C/c3ccco3)C(=O)NC2=S)cc1Cl,-2.47 °C
20,COc1cn(-c2ccc(-n3cccn3)cc2F)nc(-c2ccnn2-c2ccccc2)c1=O,0.2 °C
21,CCOC(=O)c1ccc(-c2ccc(OC(=O)N(C)Cc3cccc(-c4ccncc4)c3)cc2)cc1,-2.49 °C

# Biological target: Cyclin-dependent kinase 2 (Homo sapiens) (UniProt P24941)
# Details: Compound concentration 20.0 uM
row,SMILES,ΔTm
1,COc1cc(C)[nH]c(=O)c1CNC(=O)c1c(C)n([C@H](C)C2CCN(CC(F)(F)F)CC2)c2ccccc12,-0.09 °C
2,Fc1ccc(C(OCCN2CCN(CCCc3ccccc3)CC2)c2ccc(F)cc2)cc1,-0.37 °C
3,C[C@]12O[C@H](C[C@]1(O)CO)n1c3ccccc3c3c4c(c5c6ccccc6n2c5c31)CNC4=O,9.18 °C
4,O=[N+]([O-])c1cc(O)c(O)c([N+](=O)[O-])c1,1.19 °C
5,CNC(=O)c1cc(C(=O)NC2CC2)cn(Cc2ccccc2)c1=O,0.1 °C
6,N#Cc1ccc([C@H]2CCCC[C@H]2O)cc1C(F)(F)F,0.11 °C
7,O=C1C(P(=O)(O)O)CC(O)N1O (stereo not drawn),-0.03 °C
8,CCS(=O)(=O)N1CCC([C@@H](C)n2c(C)c(C(=O)NCc3c(OC)cc(C)[nH]c3=O)c3ccccc32)CC1,0.2 °C
9,COc1cc(C)[nH]c(=O)c1CNC(=O)c1c(C)n([C@H](C)C2CCOCC2)c2ccccc12,0.11 °C
10,CC(C)n1nc(-c2cc3cc(O)ccc3[nH]2)c2c(N)ncnc21,2.02 °C
11,O=C1C(P(=O)(O)O)CCCN1O (stereo not drawn),0.09 °C
12,O=C(N1CCCC[C@@H]1Cc1ccccc1)n1cc(-c2ccc(-c3ccccc3)cc2)nn1,0.21 °C
13,N#Cc1ccc(N2N=C3c4ccc(C(=O)O)cc4CC[C@@H]3[C@@H]2C2CCCC2)cc1Cl,-2.04 °C
14,Cc1sc2c(c1C)C(c1ccc(Cl)cc1)=N[C@@H](CC(=O)OC(C)(C)C)c1nnc(C)n1-2,0 °C
15,C=CCO/N=C1\c2ccccc2-c2nc(C#N)c(C#N)nc21,0.55 °C
16,Nc1cccc(CNC(=O)c2ccc(Oc3ccc(OCc4cccc(F)c4)cc3)nc2)c1,0.38 °C
17,CC(=O)Nc1ccc(OC[C@](C)(O)C(=O)Nc2ccc([N+](=O)[O-])c(C(F)(F)F)c2)cc1,0.35 °C
18,C=Cc1cc(C(=O)Nc2ccc(C(=N)N)cc2)c(-c2ccc(C(=O)NCC3CC3)nc2C(=O)O)cc1OC,0.57 °C
19,N[C@H]1CC[C@H](N[C@@H]2C[C@H]2c2ccccc2)CC1,0.04 °C
20,Cc1ccc(N2C(=O)/C(=C/C=C/c3ccco3)C(=O)NC2=S)cc1Cl,-0.73 °C
21,COc1cn(-c2ccc(-n3cccn3)cc2F)nc(-c2ccnn2-c2ccccc2)c1=O,1.24 °C
22,CCOC(=O)c1ccc(-c2ccc(OC(=O)N(C)Cc3cccc(-c4ccncc4)c3)cc2)cc1,0.29 °C
